High-throughput results deposited in PubChem BioAssay by National Center for Advancing Translational Sciences (NCATS).
FH mod: Identification of activators of human fumarate hydratase by quantitative high-throughput screening | AID 1347055, 2019 | Fumarate hydratase, mitochondrial (Homo sapiens), P07954 | hit rate 0.22% among 54,000 | FH coupled MDH/diaphorase resazurin fluorescence, 15 min | Potency, µM (top dose mostly 79.9 µM), for inactives: at the highest dose activity change, negative = inhibition, hits mostly inhibitors; note: potency is the fitted concentration of half-maximal effect; % is set by controls: 0 for no effect and ±100 for the full control effect; the screen sought activators but most active calls are inhibition curves; nearly all actives have a fitted effect of over 45% in size
PTAP-TSG101 blk: qHTS Validation Assay for Inhibitors of HIV-1 Budding by Blocking the Interaction of PTAP/TSG101: Sytravon Library Screen; 44,000 tested, under 10 active; AID 1347069, 2019; Tumor susceptibility gene 101 protein (Homo sapiens), Q99816; Potency, µM (titrated, usually from 115 µM), most hits filed as inhibitors; Fluorescence polarization, FITC-PTAP peptide/Tsg101, 20 min; note: potency is the fitted concentration of half-maximal effect; 0% is about no effect
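Fluorescence polarization binding of Tsg101 binding domain (10 uM final) to FITC-labeled PTAP-motif peptide (50 nM final) in HEPES pH 7.5/NaCl/Tween 20/EDTA/TCEP buffer; 20 min at r.t. Actives by curve class, <25 µM, efficacy <60% inhibition.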
GALK inhibitor: qHTS Assay for Inhibitors of Human Galactokinase (GALK): NCGC Sytravon Library Screen; AID 1347072, 2019; recombinant GALK, Kinase-Glo ATP luminescence, 1 h; 44,000 tested, under 10 active; Potency, µM (series often up to 57.5 µM), for inactives: at the highest dose activity, negative = inhibition, most hits filed as inhibitors;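 note: plate controls were full GALK reaction for no effect and reaction lacking GALK for full effect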
Target sequence (P51570 whole entry, looked up): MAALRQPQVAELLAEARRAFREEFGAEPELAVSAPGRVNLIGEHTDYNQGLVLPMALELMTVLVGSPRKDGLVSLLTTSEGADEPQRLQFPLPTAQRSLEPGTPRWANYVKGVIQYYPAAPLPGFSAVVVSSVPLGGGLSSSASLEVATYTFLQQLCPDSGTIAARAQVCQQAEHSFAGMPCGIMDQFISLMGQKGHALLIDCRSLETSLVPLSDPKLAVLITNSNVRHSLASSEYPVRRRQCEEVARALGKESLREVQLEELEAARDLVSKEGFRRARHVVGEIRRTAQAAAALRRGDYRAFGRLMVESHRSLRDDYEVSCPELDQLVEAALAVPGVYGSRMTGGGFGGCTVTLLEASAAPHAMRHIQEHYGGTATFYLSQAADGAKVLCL
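Luminescent ATP-depletion readout (Kinase-Glo Plus) after 1 h room-temperature incubation of human GALK (5 nM) with galactose 100 µM and ATP 35 µM, pH 8.0 HEPES/Mg2+ buffer; compounds tested in qHTS format.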
B2AR arrestin ag: qHTS assay of beta-arrestin-biased ligands of beta2-adrenergic receptor: NCGC Sytravon Library Screen; Beta-2 adrenergic receptor (Homo sapiens), P07550; HTLA Tango cells, beta-arrestin recruitment, luciferase luminescence, 18 h; Potency, µM (series often up to 46.1 µM), usual class: activators; 44,000 tested, under 10 active;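 note: potency is the fitted concentration of half-maximal effect; 0% = DMSO and full agonism = EC100 isoproterenol or metaproterenol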
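Tango cell line, 1% FBS DMEM; cpd titration up to 46 microM; 18 hr, 37 degrees C, 5% CO2. Luciferin/ATP substrate mix added, 15 min RT, luminescence. %Activity, CRC fitting, curve-class categorization.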
* = called active by the depositor; ! = not confirmed by another sample; [ ] = dose if it differs, or a comment. Most compounds without a hit are left out; they make up all but 0.24% or so of the library. Calls come from the whole dose curve; as a rule, active = well fitted curve in the direction sought with a large enough effect; inconclusive = small, poorly fitted or top-dose-only effect, or another doubt; inactive = no such curve, though single readings can be large; an effect the other way counts as inactive or inconclusive.

What do the screens show for `COc1ccc(N2CCN(C(=O)c3cn(CC(C)C)c(=O)c4c3c3ccccc3n4C)CC2)cc1`?
FH mod: 32µM*; PTAP-TSG101 blk: inactive; GALK inhibitor: -1%; B2AR arrestin ag: inactive

Results for O=Nc1c(-c2c(O)[nH]c3ccccc23)[nH]c2ccccc12 ?
FH mod: -16%[53.3 µM]

Results for COc1ccc(-c2cc(=O)c3c(O)cc(O)cc3o2)cc1O ?
FH mod: 24µM*

How did COc1cccc(CN(C(=O)c2oc3cc(C)ccc3c2C)C2CCS(=O)(=O)C2)c1 (configuration not stated) do in these assays?
FH mod: 32µM*; PTAP-TSG101 blk: inactive; GALK inhibitor: 0%; B2AR arrestin ag: inconclusive

What do the screens show for `O=Cc1ccc(O)c(O)c1O`?
FH mod: 15µM*

Results for Cc1cn2c(=O)cc(COC(=O)C(C)Oc3ccccc3)nc2s1 (configuration not stated) ?
FH mod: 6%; PTAP-TSG101 blk: inactive; GALK inhibitor: 4%; B2AR arrestin ag: inactive

Results for Cc1ccc(NC(=O)CCSc2nc(-c3ccc4c(c3)OCO4)cc(C(F)(F)F)n2)c(C)c1 ?
FH mod: -4%; PTAP-TSG101 blk: inactive; GALK inhibitor: 7%; B2AR arrestin ag: inactive

What do the screens show for `C=C1CC[C@]2(C(=O)O[C@@H]3O[C@H](CO)[C@@H](O)[C@H](O)[C@H]3O)CC[C@]3(C)C(=CCC4[C@@]5(C)C[C@H](O)[C@@H](O[C@@H]6O[C@H](C(=O)O)[C@@H](O)[C@H](O)[C@H]6O)[C@](C)(C=O)C5CC[C@]43C)C2C1` (some centres not stated)?
FH mod: 1%[20.6 µM]

What do the screens show for `COc1ccccc1-c1nc2c3c(-c4ccccc4)c(-c4ccccc4)oc3ncn2n1`?
FH mod: -15%; PTAP-TSG101 blk: inactive; GALK inhibitor: 1%; B2AR arrestin ag: inactive

Results for Cn1cc(Nc2cnccc2C(=O)O)c2cccnc21 ?
FH mod: 3%

How did CCC(=O)N1CCc2cc(OC)c(O)cc2C1 do in these assays?
FH mod: 6%

Results for Cc1ccc(C(=O)Nc2ccc(S(=O)(=O)O)c3cc(S(=O)(=O)O)cc(S(=O)(=O)O)c23)cc1NC(=O)c1cccc(NC(=O)Nc2cccc(C(=O)Nc3cc(C(=O)Nc4ccc(S(=O)(=O)O)c5cc(S(=O)(=O)O)cc(S(=O)(=O)O)c45)ccc3C)c2)c1 ?
FH mod: 14µM*

Results for Oc1cc(O)cc(/C=C/c2ccc(O)c(O)c2)c1 ?
FH mod: 3.5µM*!

What do the screens show for `CCOCCCn1c(SCC(=O)Nc2ccc(OC)cc2OC)nc2ccccc2c1=O`?
FH mod: -4%; PTAP-TSG101 blk: inactive; GALK inhibitor: 1%; B2AR arrestin ag: inactive

What do the screens show for `OCc1ccccc1O`?
FH mod: 0%[53.3 µM]

Results for CCN1CCc2c(sc(NC(=O)CSc3ccccc3)c2-c2nc3ccccc3s2)C1 ?
FH mod: 10%; PTAP-TSG101 blk: 40µM*; GALK inhibitor: -7%; B2AR arrestin ag: inactive

How did N#Cc1cc([N+](=O)[O-])c2sc(C(N)=O)[n+]([O-])c2c1 do in these assays?
FH mod: 20µM*!

How did COc1ccc(S(=O)(=O)n2ccnc2)cc1C(C)(C)C do in these assays?
FH mod: -3%; PTAP-TSG101 blk: inactive; GALK inhibitor: 3%; B2AR arrestin ag: inactive

How did COc1ccc(NC(=O)CN2C(=O)C(c3ccc(C)cc3)=NC23CCCCCC3)cc1Cl do in these assays?
FH mod: -21%; PTAP-TSG101 blk: inactive; GALK inhibitor: 0%; B2AR arrestin ag: inactive

How did O=c1[nH]c(=S)[nH]c(-c2ccccc2)c1Cc1c(O)ccc2ccccc12 do in these assays?
FH mod: 20µM*

What do the screens show for `COc1ccc(C[C@@H](C)[C@@H](C)Cc2ccc(OC)c(OC)c2)cc1OC`?
FH mod: -10%[53.3 µM]

How did Cc1cccn2c(=O)cc(COc3ccc(NC(=O)c4cccc(F)c4)cc3)nc12 do in these assays?
FH mod: 3%; PTAP-TSG101 blk: inactive; GALK inhibitor: 1%; B2AR arrestin ag: inactive

Results for CCOC(=O)C1=C(C)NC(C)=C(C(=O)OC)C1c1cccc([N+](=O)[O-])c1 (configuration not stated) ?
FH mod: -28%[53.3 µM]

What do the screens show for `O=C1C[C@@]2(C(=O)N1)C(=O)N(Cc1ccc(Br)cc1F)C(=O)c1cccn12`?
FH mod: 0%

How did COc1ccccc1C(=O)Nc1nnc(SCc2cc(=O)n3ccc(C)cc3n2)s1 do in these assays?
FH mod: 1.1µM*; PTAP-TSG101 blk: inactive; GALK inhibitor: 4%; B2AR arrestin ag: inactive

What do the screens show for `COC(=O)C1=C(C)NC(C)=C(C(=O)OC)C1c1ccccc1[N+](=O)[O-]`?
FH mod: 16µM*!

Results for COc1cc(/C=C(\C#N)C(=O)c2ccc(O)c(O)c2)cc(I)c1O ?
FH mod: 7.9µM*

How did CC(C)(C)c1cc(C(C)(C)C)c2oc(=O)c(-c3nc4ccc(C(=O)O)cc4[nH]3)cc2c1 do in these assays?
FH mod: 28µM*; PTAP-TSG101 blk: inactive; GALK inhibitor: 0%; B2AR arrestin ag: inactive

How did C=C1CN(Cc2ccc(C(=O)Nc3ccccc3N)cc2)C(=O)c2ccccc21 do in these assays?
FH mod: 1%

What do the screens show for `CC(CNC(=O)C1CCN(C(=O)N2CCOc3ccc(Cl)cc32)CC1)c1ccccc1` (configuration not stated)?
FH mod: 3%; PTAP-TSG101 blk: inactive; GALK inhibitor: 1%; B2AR arrestin ag: inactive

How did COc1ccc(N2CCN(C(=O)C3CCN(S(=O)(=O)Cc4ccccc4)CC3)CC2)cc1 do in these assays?
PTAP-TSG101 blk: inactive; GALK inhibitor: 4%; B2AR arrestin ag: inactive

How did COc1ccc(-c2nc(SCC(=O)Nc3ccc4c(c3)OCCO4)c(-c3ccccc3)[nH]2)cc1 do in these assays?
FH mod: inconclusive; PTAP-TSG101 blk: inactive; GALK inhibitor: 4%; B2AR arrestin ag: inactive

How did N#C/C(=C\c1ccc(O)c(O)c1)C(=O)Nc1ccccc1 do in these assays?
FH mod: 14µM*

Results for Cc1cc(Cl)ccc1OCC(=O)N(Cc1ccco1)Cc1ccccc1F ?
FH mod: -4%; PTAP-TSG101 blk: inactive; GALK inhibitor: 6%; B2AR arrestin ag: inactive

How did COc1ccccc1C(=O)Nc1ccc(NC(=O)c2cccs2)cc1 do in these assays?
FH mod: inconclusive; PTAP-TSG101 blk: inactive; GALK inhibitor: -3%; B2AR arrestin ag: inactive

Results for CCCN(CCC)CCNC(=O)Cn1cc2c(n1)-c1c(oc(C(=O)N3CCCC3)c1C)CC2 ?
FH mod: -2%; PTAP-TSG101 blk: inactive; GALK inhibitor: 1%; B2AR arrestin ag: 22µM*

Results for O=S(=O)(/N=C/c1c(O)ccc2ccccc12)c1cccs1 ?
FH mod: 16µM*
